# Measurements: PubChem BioAssay AID1159580 (chemical genetic matrix, 2015)
# Where “and” joins values, the source holds several entries; their conditions need not be identical. Identical values can stand only once. Out of some 5,500 compounds screened, about 2,000 (36%) were called active. About 18% were inconclusive and are not listed. Some of the results follow. A number with no mark means an inactive call. Rule as the data show it: active = normalized growth mostly below about 0.91 (no sharp cut-off); inconclusive = no clear call, values can overlap the other calls; inactive = mostly above about 0.92.
# Assay: chemical genetic growth profiling, strain panel (AID 1159580);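 also: tested at 20 µM; growth read once vehicle control cultures reached saturation at 30 °C; 1 = growth at the plate median or of vehicle wells; lower values mean less growth of the strain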
# Details: S. cerevisiae deletion strains, growth OD
compound,measurement,setting,value
CC(=O)[C@@]1(O)CCC2C3CCC4=CC(=O)CC[C@]4(C)C3CC[C@@]21C (stereo partly drawn),normalized growth,"locus YAL021C, strain ccr4, hits give low values",0.99
same,normalized growth,"locus YAL026C, strain drs2, hits give low values",0.992
same,normalized growth,"locus YAL030W, strain snc1, hits give low values",0.998
same,normalized growth,"locus YBL061C, strain skt5, hits give low values",0.991
same,normalized growth,"locus YBR009C, strain hhf1, hits give low values",0.995
same,normalized growth,"locus YBR021W, strain FUR4, hits give low values",1.01
same,normalized growth,"locus YBR023C, strain chs3, hits give low values",0.995
same,normalized growth,"locus YBR171W, strain sec66, hits give low values",0.985
same,normalized growth,"locus YBR229C, strain ROT2, hits give low values",0.993
same,normalized growth,"locus YBR231C, strain swc5, hits give low values",0.999
same,normalized growth,"locus YBR279W, strain paf1, hits give low values",0.986
same,normalized growth,"locus YCL011C, strain gbp2, hits give low values",0.997
same,normalized growth,"locus YCL016C, strain dcc1, hits give low values",0.992
same,normalized growth,"locus YCL029C, strain bik1, hits give low values",1.01
same,normalized growth,"locus YCL061C, strain MRC1, hits give low values",0.987
same,normalized growth,"locus YCL069W, strain vba3, hits give low values",0.996
same,normalized growth,"locus YCR088W, strain abp1, hits give low values",0.988
same,normalized growth,"locus YDL005C, strain med2, hits give low values",0.975
same,normalized growth,"locus YDL035C, strain GPR1, hits give low values",1.01
same,normalized growth,"locus YDL040C, strain nat1, hits give low values",0.993
same,normalized growth,"locus YDL074C, strain BRE1, hits give low values",1.04
same,normalized growth,"locus YDL101C, strain DUN1, hits give low values",0.996
same,normalized growth,"locus YDL134C, strain PPH21, hits give low values",0.99
same,normalized growth,"locus YDL185W, strain tfp1, hits give low values",1.01
same,normalized growth,"locus YDL192W, strain arf1, hits give low values",0.992
same,normalized growth,"locus YDR001C, strain nth1, hits give low values",0.989
same,normalized growth,"locus YDR069C, strain doa4, hits give low values",0.996
same,normalized growth,"locus YDR101C, strain arx1, hits give low values",1.04
same,normalized growth,"locus YDR137W, strain rgp1, hits give low values",0.815 (active)
same,normalized growth,"locus YDR159W, strain sac3, hits give low values",0.931
same,normalized growth,"locus YDR162C, strain NBP2, hits give low values",0.977
same,normalized growth,"locus YDR195W, strain ref2",0.995
same,normalized growth,"locus YDR297W, strain sur2, hits give low values",0.994
same,normalized growth,"locus YDR318W, strain mcm21, hits give low values",0.99
same,normalized growth,"locus YDR334W, strain swr1, hits give low values",0.992
same,normalized growth,"locus YDR335W, strain msn5, hits give low values",1.01
same,normalized growth,"locus YDR388W, hits give low values",1.01
same,normalized growth,"locus YDR392W, strain spt3, hits give low values",0.891
same,normalized growth,"locus YDR502C, strain sam2, hits give low values",1.01
same,normalized growth,"locus YEL003W, strain gim4, hits give low values",0.999
same,normalized growth,"locus YEL037C, strain rad23, hits give low values",0.993
same,normalized growth,"locus YEL061C, strain CIN8 (second series), hits give low values",0.993
same,normalized growth,"locus YEL061C, strain CIN8, hits give low values",0.995
same,normalized growth,"locus YER015W, strain faa2, hits give low values",0.998
same,normalized growth,"locus YER016W, strain bim1, hits give low values",0.99
same,normalized growth,"locus YER110C, hits give low values",1.01
same,normalized growth,"locus YER111C, strain swi4, hits give low values",0.987
same,normalized growth,"locus YER155C, strain BEM2 (second series), hits give low values",0.995
same,normalized growth,"locus YER155C, strain BEM2, hits give low values",1
same,normalized growth,"locus YER167W, strain BCK2, hits give low values",0.994
same,normalized growth,"locus YFR010W, strain ubp6, hits give low values",1.01
same,normalized growth,"locus YGL078C, strain dbp3, hits give low values",1.04
same,normalized growth,"locus YGL086W, strain mad1, hits give low values",1.03
same,normalized growth,"locus YGL167C, strain pmr1, hits give low values",0.983
same,normalized growth,"locus YGL173C, strain kem1, hits give low values",0.99
same,normalized growth,"locus YGL227W, strain vid30, hits give low values",0.994
same,normalized growth,"locus YGL240W, strain doc1, hits give low values",0.989
same,normalized growth,"locus YGL248W, strain PDE1, hits give low values",0.985
same,normalized growth,"locus YGL253W, strain hxk2, hits give low values",0.997
same,normalized growth,"locus YGR078C, strain PAC10, hits give low values",0.991
same,normalized growth,"locus YGR135W, strain pre9, hits give low values",0.966
same,normalized growth,"locus YGR252W, strain gcn5, hits give low values",1.04
same,normalized growth,"locus YHR013C, strain ard1, hits give low values",0.989
same,normalized growth,"locus YHR027C, strain rpn1, hits give low values",0.992
same,normalized growth,"locus YHR030C, strain SLT2, hits give low values",1 and 0.968
same,normalized growth,"locus YHR079C, strain IRE1 (second series), hits give low values",1.01
same,normalized growth,"locus YHR079C, strain IRE1, hits give low values",0.983
same,normalized growth,"locus YHR094C, strain hxt1, hits give low values",0.999
same,normalized growth,"locus YHR129C, strain ARP1, hits give low values",0.993
same,normalized growth,"locus YHR142W, strain chs7, hits give low values",0.993
same,normalized growth,"locus YHR200W, strain rpn10, hits give low values",1.02
same,normalized growth,"locus YIL066C, strain RNR3, hits give low values",0.994
same,normalized growth,"locus YIL073C, strain SPO22, hits give low values",1.03
same,normalized growth,"locus YIL125W, strain kgd1, hits give low values",1.03
same,normalized growth,"locus YIR030C, strain dcg1, hits give low values",1.01
same,normalized growth,"locus YJL092W, strain hpr5, hits give low values",0.991
same,normalized growth,"locus YJL095W, strain BCK1 (second series), hits give low values",0.992
same,normalized growth,"locus YJL095W, strain BCK1, hits give low values",0.96 and 0.984
same,normalized growth,"locus YJL115W, strain asf1, hits give low values",0.987
same,normalized growth,"locus YJL129C, strain trk1, hits give low values",0.955
same,normalized growth,"locus YJL134W, strain LCB3, hits give low values",0.998
same,normalized growth,"locus YJL154C, strain vps35, hits give low values",0.987
same,normalized growth,"locus YJL164C, strain tpk1, hits give low values",0.985
same,normalized growth,"locus YJL166W, strain qcr8, hits give low values",0.998
same,normalized growth,"locus YJL168C, strain set2, hits give low values",1
same,normalized growth,"locus YJL187C, strain SWE1 (second series), hits give low values",0.994
same,normalized growth,"locus YJL187C, strain SWE1, hits give low values",0.997
same,normalized growth,"locus YJR043C, strain POL32, hits give low values",1.05
